Among the data in PubChem BioAssay are composite z-score and z-score values, retold here.

Assay [1] has as its system Human papillomavirus type 1a protein E7 (residues 44-93). The experiment in a line: small molecules binding HPV E7 44-93 – biochemical, small-molecule microarray, residues 44-93, 635 nm fluorescence, primary screen (AID 1108).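 Further: E7 fragment applied at 1 µg/mL in TBST for 1 h at 4 C; score combines spot fluorescence with its signal to noise ratio.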 The note with it: fluorescence 635 nm, higher = more signal.
Assay [2] is described as follows: hepatitis C replication reporter changes, two-sided – Huh7 cells, luciferase reporter, HCV replication inhibitor project, primary screen (AID 1109).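 Further: huh7 hepatoma cells harbouring a luciferase neomycin HCV replicon reporter; luciferase luminescence as measure of HCV replicon replication; test concentration not given here.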 The conditions noted are these: Huh7 HCV replicon luciferase reporter, 48 h; higher = more signal. (In general: Reporter assays use an easily measured gene product as a stand-in for the process of interest.)
In assay [3] the target is Left-right determination factor 2 (Homo sapiens) (UniProt O00292). The experiment in a line: small molecules binding LEFTY2 protein – biochemical, small-molecule microarray, 635 nm fluorescence scan, primary screen (AID 1110). The note with it: higher = more signal.
Left-right determination factor 2 (Homo sapiens), sequence (O00292 whole entry, looked up): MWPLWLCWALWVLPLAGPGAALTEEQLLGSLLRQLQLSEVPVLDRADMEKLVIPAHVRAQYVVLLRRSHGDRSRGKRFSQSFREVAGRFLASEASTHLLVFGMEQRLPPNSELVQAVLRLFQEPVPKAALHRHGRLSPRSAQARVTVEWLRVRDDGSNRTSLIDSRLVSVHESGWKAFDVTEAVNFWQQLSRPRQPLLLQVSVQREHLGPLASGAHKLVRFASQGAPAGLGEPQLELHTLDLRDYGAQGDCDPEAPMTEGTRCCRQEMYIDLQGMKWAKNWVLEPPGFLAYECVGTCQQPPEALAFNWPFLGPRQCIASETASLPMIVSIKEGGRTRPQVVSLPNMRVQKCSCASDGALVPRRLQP
In assay [4] the target is Calmodulin-1 (Homo sapiens) (UniProt P0DP23). The experiment in a line: small molecules binding calmodulin-1 with EGTA – biochemical, small-molecule microarray, Cy5-labelled CALM1, profiling panel (AID 1111).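 Further: labelled calmodulin applied in Tris saline Tween buffer holding calcium plus EGTA and DTT.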 The note with it: Cy5-CALM1 binding fluorescence, higher = more signal.
Assay [5] has the same target. The experiment in a line: small molecules binding Ca-loaded calmodulin-1 – biochemical, small-molecule microarray, Cy5-labelled CALM1, plus calcium, artefact control for SMM control-protein annotation, profiling panel (AID 1112).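 Further: score merges spot fluorescence with signal to noise from triplicate slides.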 The note with it: Cy5-CALM1 binding fluorescence, higher = more signal.
Assay [6] can be described thus: probe aWnt5a binding to arrayed compounds – biochemical, biotinylated probe, 635/667 nm fluorescence, primary screen (AID 1113).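 Further: score merges 667 nm fluorescence intensity with signal-to-noise per printed feature.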 The note with it: small-molecule microarray, higher = more signal.
Assay [7] is described as follows: probe aShh binding to arrayed compounds – biochemical, biotinylated probe, 635/667 nm fluorescence, primary screen (AID 1114).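 Further: probe is biotin-labelled aShh protein from a stem cell growth factor screen; measures binding of labelled protein to compounds printed on the slide; score merges feature fluorescence at 667 nm with signal-to-noise.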 The note with it: small-molecule microarray, higher = more signal.
Assay [8] is described as follows: probe aNog binding to arrayed compounds – biochemical, biotinylated probe, 635/667 nm fluorescence, primary screen (AID 1115).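 Further: probe is biotinylated aNog protein used at 0.15 µg/mL for 1 h at 4 C; z-score combines 667 nm fluorescence of each spot with its signal to noise.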 The note with it: small-molecule microarray, higher = more signal.
Assay [9] has as its target Torsin-1A-interacting protein 1 (Homo sapiens) (UniProt Q5JTV8). The assay is described as follows: compound microarray binding of lysate hLAP1 – cell lysate, small-molecule microarray, COS7 lysate, 635/667 nm fluorescence, primary screen (AID 1116). The conditions noted are these: 635 nm fluorescence, higher = more signal.
Assay [10] deals with Alpha-bungarotoxin (Bungarus multicinctus) (UniProt P60615). The assay is described as follows: compounds binding labelled alpha-BTX control protein – biochemical, small-molecule microarray, Alexa647 label, 635/667 nm fluorescence, artefact control for SMM control protein annotation, profiling panel (AID 1117). The note with it: alpha-BTX-A647 binding fluorescence, higher = more signal.
Alpha-bungarotoxin (Bungarus multicinctus), sequence (P60615 whole entry, looked up): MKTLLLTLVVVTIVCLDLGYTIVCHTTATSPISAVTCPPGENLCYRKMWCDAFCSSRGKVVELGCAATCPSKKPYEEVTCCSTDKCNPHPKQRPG

Structures are written as SMILES.

Torsin-1A-interacting protein 1 (Homo sapiens), sequence (Q5JTV8 whole entry, looked up): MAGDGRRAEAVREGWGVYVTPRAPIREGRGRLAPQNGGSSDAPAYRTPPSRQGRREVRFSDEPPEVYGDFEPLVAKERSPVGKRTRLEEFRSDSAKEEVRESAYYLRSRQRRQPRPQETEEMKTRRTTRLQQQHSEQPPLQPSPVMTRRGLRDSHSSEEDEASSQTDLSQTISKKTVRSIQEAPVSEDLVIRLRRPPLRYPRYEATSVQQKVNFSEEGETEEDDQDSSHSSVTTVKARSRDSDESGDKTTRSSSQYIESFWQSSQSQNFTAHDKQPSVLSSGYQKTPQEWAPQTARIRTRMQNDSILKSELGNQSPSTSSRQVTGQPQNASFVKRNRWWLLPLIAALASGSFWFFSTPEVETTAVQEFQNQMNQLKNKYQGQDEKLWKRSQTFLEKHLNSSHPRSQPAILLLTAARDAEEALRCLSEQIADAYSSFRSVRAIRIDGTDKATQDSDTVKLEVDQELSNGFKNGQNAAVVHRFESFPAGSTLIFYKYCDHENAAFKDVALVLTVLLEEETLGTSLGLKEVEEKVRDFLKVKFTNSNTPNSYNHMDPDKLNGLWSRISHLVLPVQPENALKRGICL

Take `C=CCC(OC(C)=O)[C@@H]1[C@@H](N(Cc2ccc(-c3ccccc3)cc2)C(=O)Cc2ccc(F)cc2)c2cc(OCCCO)ccc2N1C(=O)Cc1ccc(OC)cc1` (stereo not given in full): the composite z-score in [1] is -0.0218; in assay [3], 0.0922; in assay [4], 0.498; in assay [5], -0.124; in [6], -0.0478; in [7] it was -0.343. For the same compound, the composite z-score in assay [8] is -0.394; in assay [9], -0.002; in assay [10], 0.215. Moreover, in assay [2], the z-score is -0.71.

As for `COCCOC(=O)N1C(=O)[C@@]2(c3cc(C#CCC(C(=O)OC)C(=O)OC)ccc31)[C@H](C(=O)N1CCc3cc(OC)c(OC)cc3C1)[C@H]1C(=O)O[C@H](c3ccccc3)[C@H](c3ccccc3)N1[C@@H]2c1ccc(OCCO)cc1`, the composite z-score is 1.39 in [1]; 0.608 in assay [3]; 0.756 in assay [4]; -0.551 in assay [5]; -0.006 in [6]; -0.1 in [7]. The composite z-score in assay [8] was -0.103; in assay [9], 0.0568; in assay [10], 2.16. The z-score in assay [2] is -0.45.

On to `COc1ccc([Si](C)(C)[C@@H]2[C@@H](CC(=O)N(CCO)Cc3ccccc3)O[C@]3(C(=O)N(c4ccccc4)c4ccccc43)[C@H]2C)cc1`, for which the composite z-score in assay [1] is 1.33; in [3], 0.739; in assay [4] it was 0.545; in assay [5], 0.0061; in [6] it was -0.0559; in assay [7], -0.135. In addition, the composite z-score in assay [8] is -0.495; in [9], 0.395; in assay [10], 0.883. This compound displayed a z-score in assay [2] of -4.59.

Turning to `O=C1O[C@H](c2ccccc2)[C@H](c2ccccc2)N2[C@H]1[C@@H](C(=O)Nc1nc3ccccc3s1)[C@]1(C(=O)Nc3ccccc31)[C@H]2c1ccc(OCCO)cc1`, the composite z-score in assay [1] was 1.36; in assay [3], 0.807; in assay [4], 0.504; in assay [5] it was -0.302; in assay [6], -0.16; in [7], 0.0899. Besides, the results for the composite z-score in assay [8], in assay [9] and in [10] were -0.411, 0.442 and 1.02, respectively. Moreover, the z-score in assay [2] was -2.64.

In the case of `C=CCC(OC(C)=O)[C@@H]1[C@@H](N(Cc2cc3ccccc3o2)C(=O)c2ccc(C)cc2)c2cc(OCCCO)ccc2N1C(=O)Cc1ccc(OC)cc1` (stereo not given in full), the composite z-score is -0.098 in assay [1]; -0.0667 in assay [3]; -0.254 in assay [4]; -0.583 in assay [5]; 0.0317 in assay [6]; 0.136 in assay [7]. Besides, the values for the composite z-score in assay [8], in assay [9] and in assay [10] were -0.318, -0.0471 and 0.203, respectively. Moreover, the z-score in assay [2] was -0.169.

With `C=CCC(OC(C)=O)[C@@H]1[C@@H](N(Cc2ccc(-c3cccc(C(F)(F)F)c3)o2)C(=O)c2ccc(C)cc2)c2cc(OCCCO)ccc2N1C(=O)c1ccc2ccccc2c1` (stereo not given in full), the composite z-score is -0.191 in assay [1]; -0.0584 in assay [3]; -0.287 in assay [4]; -0.208 in assay [5]; 0.0433 in assay [6]; -0.221 in assay [7]. The composite z-score is -0.347 in assay [8], -0.048 in assay [9] and -0.0213 in [10]. The z-score in assay [2] was -0.471.

Regarding `COCCCNC(=O)[C@@]1(Cc2ccccc2CN=[N+]=[N-])N=C(c2ccc(OCCCO)cc2)O[C@H]1c1ccccc1`, the composite z-score in assay [1] is 1.47; in assay [3], -0.0313; in assay [4] it was 1.34; in [5] it was 0.475; in [6] it was 0.0257; in assay [7], 0.313. Besides, the figures for the composite z-score in assay [8], in assay [9] and in assay [10] were 0.999, 1.62 and 1.52, respectively. The compound also registered a z-score in assay [2] of -2.84.

`CN1C(=O)C2C=CC(C(O)c3ccc(F)cc3)N(Nc3ccccc3)C2C1=O` (stereo not given): the composite z-score is 0.793 in assay [1]; 0.0204 in assay [3]; 0.746 in assay [4]; 0.693 in assay [5]; -0.0165 in assay [6]; -0.412 in assay [7]. Further, the composite z-score in assay [8] is -0.305; in [9], 0.635; in assay [10], 1.62. The compound further came in with a z-score in assay [2] of -0.216.

Take `Cc1ccccc1C(O)C1C=CC2C(=O)N(C)C(=O)C2N1N(c1ccccc1)c1ccccc1` (stereo not given): the composite z-score in assay [1] was -1.19; in assay [3], -0.0024; in [4] it was -0.945; in assay [5], -0.454; in assay [6] it was 0.0737; in [7] it was 0.0582. Further, the composite z-score in [8] was 0.387; in assay [9], 0.0266; in assay [10], 0.305. The compound further had a z-score in assay [2] of -0.247.

Regarding `O=C1O[C@H](c2ccccc2)[C@H](c2ccccc2)N2[C@H]1[C@@H](C(=O)O)[C@]1(C(=O)Nc3ccc(C#CC4=CCCCC4)cc31)[C@H]2c1ccc(O)cc1`, the composite z-score in assay [1] was 1.33; in assay [3] it was 0.658; in assay [4], -0.461; in assay [5], -0.283; in [6], -0.0792; in [7], 0.0284. Also, the composite z-score in assay [8] was -0.213; in assay [9] it was 0.499; in [10], -0.188. The z-score in assay [2] is -0.955.

`CC=CC(O)C1C=CC2C(=O)N(c3ccccc3)C(=O)C2N1Nc1ccccc1F` (stereo not given): the composite z-score in [1] was 0.286; in assay [3], -0.0207; in assay [4], 0.416; in assay [5], 0.213; in assay [6], 0.339; in assay [7], 0.429. Also, the composite z-score in assay [8] is 1.07; in [9], 0.0757; in [10], 0.437. For the same compound, in [2], the z-score is -0.536.

Consider `CCOC(=O)C[C@H]1[C@H](OC(=O)Cc2ccc3c(c2)OCO3)[C@@H](NC(=O)CC(C)C)c2cc(OCCCO)ccc2N1C(=O)Cc1ccc(OC)cc1`, for which the composite z-score in assay [1] is 0.479; in assay [3] it was 0.073; in assay [4], -0.221; in assay [5], -0.361; in assay [6] it was -0.012; in assay [7], -0.138. Besides, the composite z-score in [8] was -0.25; in [9], 0.466; in assay [10], 1.03. The same compound registered a z-score in [2] of -0.948.

As to `CC(C)(C)OC(=O)CC[C@]1(C(=O)NCC(O)CO)N=C(c2ccc(OCCCO)cc2)O[C@H]1c1ccccc1` (stereo not given in full), the composite z-score in assay [1] was 1.32; in [3] it was -1.13; in [4], 0.451; in assay [5], 1.24; in [6], -0.0403; in [7], -0.0904. Besides, the composite z-score in assay [8] is 0.701; in [9] it was 1.93; in [10], -0.383. The same compound gave a z-score in assay [2] of -1.74.
